According to the supplement of paper PMC10849652:
Of roughly 7,900 targets only a part is listed; those with a hit were picked by preference. About 0.6% of all pairs of compound and target were hits. Values without a mark were called inactive.

Assays:
Experiment in all cases: log2 fold change, soluble protein after heating vs DMSO (PISA); higher = thermal stabilisation; K562 cells, 10 uM, 30 min; active = over 0.2 and 3.5 SD of the protein, either way, in both replicates (recomputed)
[1] = compound: C#Cc1cccc(Nc2ncnc3cc(OCCOC)c(OCCOC)cc23)c1 [erlotinib]
Procedure, shortened: (§1)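 For each measurement, 10 μM compound was applied for 30 min to K562 cells at 2×10^6 cells/mL. Aliquots were heated for 3 min across 48°C-58°C, pooled, and extracted in PBS with 0.5% NP-40 at 4°C; the supernatant after 21,000xg for 90 min was soluble protein. This was quantified by TMTpro 16plex LC-MS/MS with channel sums equalised, and thermal stability was reported relative to control samples from duplicates, on a log2 fold-change scale.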

[2] = compound: C/C(=N\NC(=O)C1=CC(=CC=C1)S(=O)(=O)N2CCOCC2)/C3=C(C=CC(=C3)Cl)O
Procedure, shortened: as §1

[3] = compound: C1=CC(=C(C=C1Cl)C2=NC3=NC=CN=C3C(=N2)NC4=CC=NC=C4)F
Procedure, shortened: as §1

[4] = compound: C1=CC(=CC=C1C2=NC3=C(N2)C=C(C=C3)C(=O)N)OC4=CC=C(C=C4)Cl
Procedure, shortened: as §1

[5] = compound: C1=CC2=C(C=CC(=C2)/C=C\3/C(=O)NC(=NCC4=CC=CS4)S3)N=C1
Procedure, shortened: as §1

[6] = compound: C1=CC2=NC=CN=C2C=C1/C=C/3\C(=O)NC(=O)S3
Procedure, shortened: as §1

[7] = compound: C1=CC=C(C=C1)C2=NC(=C(N2)C3=CC=NC=C3)C4=CC(=C(C=C4)Cl)O
Procedure, shortened: as §1

[8] = compound: C1=CC=C2C(=C1)C3=NNC4=CC=CC(=C43)C2=O
Procedure, shortened: as §1

[9] = compound: C1CCN(C1)C(=O)NC2=CC=CC(=C2)NC3=NC=C(C(=N3)NCCC4=CN=CN4)Br
Procedure, shortened: as §1

[10] = compound: C1CN(CCC1(CC2=CC=C(C=C2)Cl)N)C3=NC=NC4=C3C=CN4
Procedure, shortened: as §1

[11] = compound: C1COCCN1CCN2C3=CC=CC=C3N=C2NC(=O)C4=CC(=CC=C4)[N+](=O)[O-] [IRAK-1-4 Inhibitor I]
Procedure, shortened: as §1

[12] = compound: C=CC(=O)N1CCC[C@@H](n2nc(-c3ccc(Oc4ccccc4)cc3)c3c(N)ncnc32)C1 [ibrutinib]
Procedure, shortened: as §1

[13] = compound: CC(=O)c1cnc2ccc(-c3cc(Cl)c(O)c(Cl)c3)nc2c1N[C@H]1CC[C@H](CN(C)C)CC1
Procedure, shortened: as §1

[14] = compound: CC(C)(C)Cn1c(N)nc2ccc(-c3[nH]c(C(C)(C)C)nc3-c3ccc(F)cc3)nc21 [ralimetinib]
Procedure, shortened: as §1

[15] = compound: CC(C)(O)CC(=O)NCCn1ccc2ncnc(Nc3ccc(Oc4cccc(C(F)(F)F)c4)c(Cl)c3)c21
Procedure, shortened: as §1

[16] = compound: CC(C)C1=C2N=C(C=C(N2N=C1)NCC3=CC=CC=C3)NCCCCCCN
Procedure, shortened: as §1

[17] = compound: CC(C)C[C@@H](C=O)NC(=O)[C@H](CC(C)C)NC(=O)[C@H](CC(C)C)NC(=O)OCc1ccccc1
Procedure, shortened: as §1

[18] = compound: CC(C)N(C[C@H]1O[C@@H](n2cnc3c(N)ncnc32)[C@H](O)[C@@H]1O)[C@H]1C[C@@H](CCc2nc3cc(C(C)(C)C)ccc3[nH]2)C1 [pinometostat]
Procedure, shortened: as §1

[19] = compound: CC1=C(C(CC(=O)N1)C2=CC=C(C=C2)C(F)(F)F)C(=O)NC3=C(C=C4C(=C3)C=NN4)F
Procedure, shortened: as §1

[20] = compound: CC1=C(C2=C(C=C1)C(=O)C3=CC=CC=C3N2CCCN)C
Procedure, shortened: as §1

UniProt Q9BU23, sequence (Q9BU23 whole entry, looked up): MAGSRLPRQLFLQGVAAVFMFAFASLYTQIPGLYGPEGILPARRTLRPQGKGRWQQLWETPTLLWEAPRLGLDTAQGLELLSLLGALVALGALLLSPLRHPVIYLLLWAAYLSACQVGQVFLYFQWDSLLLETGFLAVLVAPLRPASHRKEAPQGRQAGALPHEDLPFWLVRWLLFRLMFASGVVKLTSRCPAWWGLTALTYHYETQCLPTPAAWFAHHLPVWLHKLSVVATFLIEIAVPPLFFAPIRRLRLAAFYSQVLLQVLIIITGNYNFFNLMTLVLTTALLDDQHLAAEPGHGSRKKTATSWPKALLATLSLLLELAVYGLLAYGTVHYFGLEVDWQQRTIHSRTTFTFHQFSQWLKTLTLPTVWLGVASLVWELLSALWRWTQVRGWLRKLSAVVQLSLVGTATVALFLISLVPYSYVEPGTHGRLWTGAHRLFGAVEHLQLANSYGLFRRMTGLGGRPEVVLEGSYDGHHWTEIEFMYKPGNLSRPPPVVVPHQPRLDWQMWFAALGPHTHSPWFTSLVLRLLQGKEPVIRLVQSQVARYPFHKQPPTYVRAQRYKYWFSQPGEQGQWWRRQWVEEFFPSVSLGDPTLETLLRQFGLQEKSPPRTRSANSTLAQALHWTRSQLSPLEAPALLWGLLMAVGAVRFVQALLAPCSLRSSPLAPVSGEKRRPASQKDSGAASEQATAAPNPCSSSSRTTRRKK
UniProt A1L0T0, sequence (A1L0T0 whole entry, looked up): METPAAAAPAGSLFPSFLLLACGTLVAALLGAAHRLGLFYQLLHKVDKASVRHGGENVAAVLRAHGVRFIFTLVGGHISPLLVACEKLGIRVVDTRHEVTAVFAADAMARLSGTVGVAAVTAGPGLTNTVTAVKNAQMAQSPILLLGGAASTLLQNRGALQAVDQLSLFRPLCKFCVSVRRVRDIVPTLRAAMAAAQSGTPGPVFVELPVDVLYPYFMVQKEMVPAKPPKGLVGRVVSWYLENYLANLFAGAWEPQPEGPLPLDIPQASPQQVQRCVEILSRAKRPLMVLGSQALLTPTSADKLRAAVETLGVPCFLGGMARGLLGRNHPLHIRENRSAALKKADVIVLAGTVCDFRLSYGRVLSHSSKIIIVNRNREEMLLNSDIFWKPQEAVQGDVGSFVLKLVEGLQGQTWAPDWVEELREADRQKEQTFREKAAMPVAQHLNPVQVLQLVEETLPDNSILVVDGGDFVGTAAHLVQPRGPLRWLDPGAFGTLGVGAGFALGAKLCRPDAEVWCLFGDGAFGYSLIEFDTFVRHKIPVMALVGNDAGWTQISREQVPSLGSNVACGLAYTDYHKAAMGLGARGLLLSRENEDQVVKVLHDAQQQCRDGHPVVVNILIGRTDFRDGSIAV
UniProt Q9H0C8, sequence (Q9H0C8 whole entry, looked up): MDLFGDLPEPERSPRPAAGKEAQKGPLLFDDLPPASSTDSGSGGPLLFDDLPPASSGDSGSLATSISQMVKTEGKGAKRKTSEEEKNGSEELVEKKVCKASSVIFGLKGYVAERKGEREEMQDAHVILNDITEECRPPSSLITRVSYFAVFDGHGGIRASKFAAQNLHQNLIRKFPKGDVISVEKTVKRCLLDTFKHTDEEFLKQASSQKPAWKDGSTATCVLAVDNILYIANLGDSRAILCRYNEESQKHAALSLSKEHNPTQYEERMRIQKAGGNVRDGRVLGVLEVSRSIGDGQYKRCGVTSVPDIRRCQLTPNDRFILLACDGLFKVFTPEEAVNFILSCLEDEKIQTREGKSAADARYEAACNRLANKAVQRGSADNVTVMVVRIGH
UniProt P45984, sequence (P45984 whole entry, looked up): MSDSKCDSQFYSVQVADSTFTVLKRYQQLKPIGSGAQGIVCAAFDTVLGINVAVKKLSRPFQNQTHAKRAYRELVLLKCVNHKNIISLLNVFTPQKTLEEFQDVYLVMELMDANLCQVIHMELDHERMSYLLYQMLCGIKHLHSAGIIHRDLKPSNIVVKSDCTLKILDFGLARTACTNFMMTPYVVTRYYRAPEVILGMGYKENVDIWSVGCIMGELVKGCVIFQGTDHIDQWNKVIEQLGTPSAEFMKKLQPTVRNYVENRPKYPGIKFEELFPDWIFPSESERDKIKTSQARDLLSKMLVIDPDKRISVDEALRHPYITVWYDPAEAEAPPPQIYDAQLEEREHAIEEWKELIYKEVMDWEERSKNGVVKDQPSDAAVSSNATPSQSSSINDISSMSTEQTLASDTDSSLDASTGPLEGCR
UniProt Q9NQ29, sequence (Q9NQ29 whole entry, looked up): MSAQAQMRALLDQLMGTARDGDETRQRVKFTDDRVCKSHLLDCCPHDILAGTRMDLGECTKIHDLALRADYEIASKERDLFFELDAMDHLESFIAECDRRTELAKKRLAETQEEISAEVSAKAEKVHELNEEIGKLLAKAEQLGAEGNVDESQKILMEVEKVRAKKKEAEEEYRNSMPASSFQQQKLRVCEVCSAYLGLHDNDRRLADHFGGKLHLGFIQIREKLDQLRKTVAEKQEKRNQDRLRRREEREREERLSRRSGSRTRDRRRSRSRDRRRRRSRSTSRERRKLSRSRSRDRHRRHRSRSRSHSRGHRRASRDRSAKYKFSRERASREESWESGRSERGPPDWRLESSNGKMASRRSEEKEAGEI
UniProt Q16644, sequence (Q16644 whole entry, looked up): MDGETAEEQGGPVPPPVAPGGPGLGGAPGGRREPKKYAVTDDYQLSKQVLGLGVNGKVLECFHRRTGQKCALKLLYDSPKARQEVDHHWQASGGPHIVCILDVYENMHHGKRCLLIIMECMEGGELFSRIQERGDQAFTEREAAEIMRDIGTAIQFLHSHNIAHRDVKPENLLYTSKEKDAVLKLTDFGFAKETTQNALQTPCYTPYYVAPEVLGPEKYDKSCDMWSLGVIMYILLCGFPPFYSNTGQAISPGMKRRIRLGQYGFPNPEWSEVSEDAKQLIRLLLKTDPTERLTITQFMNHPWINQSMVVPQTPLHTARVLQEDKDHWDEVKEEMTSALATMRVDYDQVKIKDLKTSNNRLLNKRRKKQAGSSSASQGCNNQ
UniProt Q86WA8, sequence (Q86WA8 whole entry, looked up): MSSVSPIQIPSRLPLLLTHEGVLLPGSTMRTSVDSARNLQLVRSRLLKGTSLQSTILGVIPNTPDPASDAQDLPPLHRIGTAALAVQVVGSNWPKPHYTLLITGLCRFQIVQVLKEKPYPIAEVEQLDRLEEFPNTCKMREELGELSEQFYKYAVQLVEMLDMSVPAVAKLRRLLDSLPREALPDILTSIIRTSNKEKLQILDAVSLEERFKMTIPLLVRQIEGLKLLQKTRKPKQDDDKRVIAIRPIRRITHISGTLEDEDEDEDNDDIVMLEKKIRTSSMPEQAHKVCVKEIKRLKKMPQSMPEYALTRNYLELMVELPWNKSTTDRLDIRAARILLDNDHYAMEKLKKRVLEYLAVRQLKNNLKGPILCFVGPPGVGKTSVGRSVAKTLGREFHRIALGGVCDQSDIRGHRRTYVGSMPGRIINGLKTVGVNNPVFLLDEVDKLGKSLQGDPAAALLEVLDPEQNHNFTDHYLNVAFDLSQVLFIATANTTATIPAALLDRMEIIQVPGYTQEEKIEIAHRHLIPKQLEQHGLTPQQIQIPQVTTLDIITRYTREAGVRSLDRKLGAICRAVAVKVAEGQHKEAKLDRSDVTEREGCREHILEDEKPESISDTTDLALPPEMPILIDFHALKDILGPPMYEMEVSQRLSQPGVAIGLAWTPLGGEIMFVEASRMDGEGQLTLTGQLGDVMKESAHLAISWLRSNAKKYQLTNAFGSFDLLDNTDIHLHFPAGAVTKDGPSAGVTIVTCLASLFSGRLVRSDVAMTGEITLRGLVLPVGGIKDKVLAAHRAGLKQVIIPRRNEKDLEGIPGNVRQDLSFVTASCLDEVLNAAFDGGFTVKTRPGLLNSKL
UniProt Q8NE86, sequence (Q8NE86 whole entry, looked up): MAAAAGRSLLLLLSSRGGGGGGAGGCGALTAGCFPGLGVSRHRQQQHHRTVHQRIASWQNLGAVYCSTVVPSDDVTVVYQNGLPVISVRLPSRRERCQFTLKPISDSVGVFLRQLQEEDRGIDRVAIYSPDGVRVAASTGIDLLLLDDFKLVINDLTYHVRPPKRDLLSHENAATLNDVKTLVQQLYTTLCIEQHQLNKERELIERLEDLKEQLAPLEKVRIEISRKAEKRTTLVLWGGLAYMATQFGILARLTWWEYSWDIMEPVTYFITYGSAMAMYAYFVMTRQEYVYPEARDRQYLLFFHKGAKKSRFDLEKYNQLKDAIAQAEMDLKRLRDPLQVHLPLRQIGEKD
UniProt O43766, sequence (O43766 whole entry, looked up): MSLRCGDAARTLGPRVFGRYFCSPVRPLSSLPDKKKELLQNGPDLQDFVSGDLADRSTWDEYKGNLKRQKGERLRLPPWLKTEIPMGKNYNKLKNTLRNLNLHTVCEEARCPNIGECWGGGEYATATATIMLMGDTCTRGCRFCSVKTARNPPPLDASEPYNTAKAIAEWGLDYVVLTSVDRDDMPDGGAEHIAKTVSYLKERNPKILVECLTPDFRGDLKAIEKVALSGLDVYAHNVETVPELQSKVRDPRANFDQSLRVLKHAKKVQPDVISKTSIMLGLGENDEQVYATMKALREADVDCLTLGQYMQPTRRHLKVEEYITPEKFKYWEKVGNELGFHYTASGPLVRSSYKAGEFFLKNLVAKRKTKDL
UniProt Q9H3F6, sequence (Q9H3F6 whole entry, looked up): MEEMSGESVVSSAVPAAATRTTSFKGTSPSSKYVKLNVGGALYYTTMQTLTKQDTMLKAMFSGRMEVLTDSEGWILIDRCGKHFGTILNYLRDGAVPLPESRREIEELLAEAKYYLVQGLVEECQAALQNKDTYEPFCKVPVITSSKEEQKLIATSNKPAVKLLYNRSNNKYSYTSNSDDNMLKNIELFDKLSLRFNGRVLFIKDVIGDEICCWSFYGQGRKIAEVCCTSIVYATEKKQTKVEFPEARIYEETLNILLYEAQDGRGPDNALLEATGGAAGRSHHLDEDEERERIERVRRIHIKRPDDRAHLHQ

Row | Target | log2 fold change [1] | log2 fold change [2] | log2 fold change [3] | log2 fold change [4] | log2 fold change [5] | log2 fold change [6] | log2 fold change [7] | log2 fold change [8] | log2 fold change [9] | log2 fold change [10] | log2 fold change [11] | log2 fold change [12] | log2 fold change [13] | log2 fold change [14] | log2 fold change [15] | log2 fold change [16] | log2 fold change [17] | log2 fold change [18] | log2 fold change [19] | log2 fold change [20]
1 | LUC7L (UniProt Q9NQ29) | -0.084 | 0.043 | -0.092 | 0.114 | -0.062 | -0.003 | -0.105 | -0.016 | -0.016 | -0.035 | -0.098 | 0.027 | -0.137 | 0.009 | 0.08 | -0.007 | 0.021 | 0.101 | 0.083 | -0.056
2 | LMNB2 (UniProt Q03252) | 0.027 | 0.062 | 0.001 | 0.025 | -0.042 | 0.099 | -0.066 | -0.186 | -0.167 | 0.001 | -0.026 | -0.017 | -0.214 (active) | -0.018 | 0.052 | -0.093 | 0.03 | 0.011 | -0.013 | -0.022
3 | KCTD10 (UniProt Q9H3F6) | -0.041 | 0.159 | -0.051 | 0.014 | -0.021 | 0.049 | -0.171 | 0.045 | -0.027 | -0.055 | 0.01 | 0.024 | -0.037 | -0.049 | 0.043 | 0.277 (active) | -0.02 | -0.021 | -0.017 | -0.034
4 | ILKAP (UniProt Q9H0C8) | 0.096 | 0.26 | 0.071 | -0.02 | 0.126 | 0.011 | 0.022 | 0.088 | -0.092 | -0.076 | -0.07 | -0.016 | -0.055 | -0.024 | -0.133 | -0.078 | -0.053 | -0.004 | 0.017 | 0.032
5 | LMF2 (UniProt Q9BU23) | -0.017 | 0.002 | -0.005 | 0.434 (active) | 0.055 | -0.012 | 0.006 | 0.052 | -0.021 | 0.021 | 0.006 | -0.035 | 0.001 | -0.008 | -0.029 | -0.152 | 0.08 | 0.008 | -0.018 | 0.001
6 | LONP2 (UniProt Q86WA8) | 0.07 | -0.111 | 0.263 | 0.131 | -0.021 | 0.065 | 0.168 | 0.067 | -0.037 | -0.002 | -0.016 | -0.023 | -0.033 | 0.103 | -0.135 | 0.004 | -0.609 (active) | -0.008 | -0.271 | -0.009
7 | MAPKAPK3 (UniProt Q16644) | 0.034 | -0.012 | 0.431 (active) | -0.041 | 0.024 | -0.069 | 0.256 | 0.029 | 0.021 | -0.054 | 0.031 | 0.006 | 0.332 (active) | 0.413 (active) | -0.103 | -0.121 | -0.151 | -0.039 | -0.008 | 0.045
8 | ILVBL (UniProt A1L0T0) | 0.027 | 0.092 | -0.035 | -0.02 | 0.178 | -0.03 | 0.009 | -0.026 | 0.014 | 0.095 | 0.073 | 0.048 | -0.027 | -0.075 | -0.053 | 0.058 | -0.018 | 0.066 | -0.013 | 0.025
9 | IGF2R (UniProt P11717) | -0.052 | 0 | 0 | 0.025 | -0.012 | 0.003 | 0.009 | -0.021 | 0.002 | 0.012 | -0.002 | 0.013 | 0.016 | -0.038 | -0.007 | -0.218 (active) | -0.009 | 0.005 | 0.029 | -0.071
10 | LENG8 (UniProt Q96PV6) | -0.072 | 0.133 | 0.091 | 0.108 | -0.024 | -0.037 | -0.141 | 0.096 | 0.152 | -0.229 | -0.122 | 0 | -0.173 | -0.13 | -0.389 | -0.646 (active) | 0.107 | -0.071 | 0.031 | 0.15
11 | MAPK9 (UniProt P45984) | 0.007 | 0.027 | 0.031 | -0.02 | 0 | -0.02 | -0.026 | 0.202 | 0.063 | 0.016 | -0.002 | -0.016 | 0.278 (active) | 0.208 | 0.005 | -0.037 | -0.032 | -0.032 | -0.022 | 0
12 | MCU (UniProt Q8NE86) | 0.007 | 0.042 | 0.083 | 0.008 | 0.027 | 0.013 | 0.001 | 0.014 | 0.004 | 0.013 | 0.06 | -0.026 | -0.036 | -0.042 | -0.108 | -0.122 | -0.026 | 0.03 | 0.025 | 0.017
13 | LIAS (UniProt O43766) | 0.068 | -0.24 (active) | 0.011 | 0.019 | 0.014 | 0.007 | -0.273 | 0.009 | 0.028 | 0 | 0.029 | 0.005 | 0.101 | -0.212 | -0.003 | -0.023 | 0.131 | -0.011 | 0.003 | -0.01
